This is part of a sample that, as a whole, favours compounds with a hit. Of some 79,000 tested, about 15% had one in any assay. Values without a mark were called inactive. Active and inactive are the calls of the source. Rule as the data show it: active = growth inhibition above about 70%; inactive = the rest.
Experiment: NCI Yeast Anticancer Drug Screen. Data for the mlh1 rad18 strain (AID 175)
Settings: S. cerevisiae mlh1 rad18 strain growth inhibition; at 50.0 µM; active compounds read high
Procedure, shortened: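 Yeast w/ defined DNA-repair lesions; compound exposure; growth vs vehicle controls → % inhibition.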

Compound	growth inhibition
c1ccc2scnc2c1	37.2%
CN(C)S(=O)(=O)C(C(=O)Nc1ccccc1)c1ccccc1 (stereo not given)	-10.5%
N#CCCn1nc(SC2CCCCC2)c(=O)[nH]c1=O	4.3%
CCOc1ccc(/C=C(\NC(=O)c2ccccc2)C(=O)Nc2ccccc2)cc1OC	2.1%
COc1ccc2nc(-c3ccc(F)cc3)cc(C(=O)O)c2c1	17.1%
CC(=O)SC12CCCN1C(=O)C1(SC(C)=O)CCCN1C2=O (stereo not given)	37%
O=C(C[n+]1ccncc1)c1cccc([N+](=O)[O-])c1	27.4%
N#CC(C#N)=C(O)/C(=C/c1ccc(Cl)cc1Cl)NC(=O)c1ccccc1	14.3%
NC(Cc1cccc2ccccc12)C(=O)O (stereo not given)	5.5%
O=C(NC(=O)c1ccccc1Cl)Nc1ccc(C(O)(C(F)(F)F)C(F)(F)F)cc1	61.5%
CCOC(=O)C(CCCOC1CCCCO1)(C(=O)OCC)c1ccccc1 (stereo not given)	-5%
C(=Nc1ccc2c(c1)Cc1ccccc1-2)c1ccccn1	49.4%
OCCCc1nc2ccccc2[nH]1	11.1%
CCN(CC)c1ccc(NCC(O)c2cc(Cl)ccc2OC)cc1 (stereo not given)	-1.65%
O=C1C=C(Cl)C(=O)O1	15.6%
CCN(CC)CCCC(C)Nc1nccc(/C=C/c2ccc(Cl)cc2)n1 (stereo not given)	41.7%
CC(Oc1ccccc1)C(O)(c1ccc(N(C)C)cc1)c1ccc(N(C)C)cc1 (stereo not given)	11.9%
CCO/C(O)=C(/C#N)C(=O)NC1=NCCCCC1	16.4%
O=C(O)c1cccc(Cl)c1-c1c(Cl)cccc1C(=O)O	-8.45%
Cc1cccc(N=C/C=C/c2ccccc2)c1C	-5.85%

Compound	growth inhibition
CC(C)n1cnc2c(=O)[nH]c(=O)[nH]c21	2.9%
N#CC(=C1C=CC(=NO)C=C1)c1ccc(Cl)cc1	1.9%
Cc1ccc(C)c(CNC(=O)NC(C)(C)C)c1	-0.75%
Cc1ccc2c(-c3ccc4ccccc4c3)c3ccccc3cc2c1	-40.5%
O=C(/C=C/c1ccc(O)c(O)c1)c1ccc(O)cc1O	-38.9%
CN(C)CCNc1cccc2oc3ccc(O)cc3c(=O)c12	7.4%
COc1cc(C)cc2c1C(=O)C(Br)=CC2=O	89.8% (active)
COc1cc(OC(=O)/C=C2/CCC(=O)O2)c2c(c1)OC1OC(=O)CC21 (stereo not given)	15.8%
CCC(=O)c1ccc(F)cc1	20.4%
Cc1ccc(CO)c(O)c1	2.15%
O=[N+]([O-])c1ccc(S(=O)(=O)N/N=C/c2cccc3ccccc23)cc1	19.8%
CC(=O)OCC1OC(Sc2cccc3ccccc23)C(OC(C)=O)C(OC(C)=O)C1OC(C)=O (stereo not given)	3.4%
CC1(C)CNC[C@](C)(OCc2ccccc2)N1	-4.7%
CN(C)CC1CCC(=C2CCCC2)C1=O (stereo not given)	20.6%
COc1ccc2nc(NC(=O)C(=O)C(C(=O)c3ccccc3-c3ccccc3)C3OC(=O)c4ccccc43)sc2c1 (stereo not given)	-16.1%
CCOC(=O)C(NC(=O)c1cccc(Cl)c1)(N1CCN(c2cc3c(cc2F)c(=O)c(C(=O)O)cn3CC)CC1)C(F)(F)F (stereo not given)	-23.6%
NC(N)=NC1CCc2ccccc2C1 (stereo not given)	-5.1%
Nc1nc(SSc2nc(N)nc3c2ncn3C2OC(CO)C(O)C2O)c2ncn(C3OC(CO)C(O)C3O)c2n1 (stereo not given)	-1.3%
Cc1cccc(N=NC2Sc3nc4ccccc4n3C2=O)c1 (stereo not given)	2.9%
C=CCCCCCCCCCCCCCCCCC	-28%

— PubChem BioAssay (NCI)
